Shown is part of a subset that was picked to be rich in hits.
Pf Dd2 inh: Plasmodium falciparum Dd2 growth inhibition; AID 1347417; Potency, µM (highest dose often 28.9 µM), for the others: at the highest dose activity, negative = inhibition, most hits filed as inhibitors; 4.3% of 120,000 active; P. falciparum Dd2 growth, SYBR Green, 72 h; active = well fitted inhibition curve with a large enough effect;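 also: plate controls were DMSO vehicle for no effect and reference drug for full effect; nearly all actives have a fitted effect of over 65% in size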
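Infected erythrocytes (Dd2, 0.3% parasitemia, 2.5% hematocrit final) are added to compound in RPMI-1640/Albumax II medium, grown 72 h at 37C in low oxygen, then lysed with saponin/Triton-X containing SYBR Green and read by fluorescence.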
Numbers without * were called inactive; [ ] = dose if it differs, or a comment. Potency is read from the fitted curve at half-maximal effect.

Results for CN(C)Cc1nc(C(=O)N2CCC3(CC2)[C@H](O)C[C@@H]3O)cs1 ?
Pf Dd2 inh: -13%

Results for Fc1ccc(OC2CNC2)c(F)c1 ?
Pf Dd2 inh: 15%[44.1 µM]

What do the screens show for `CCC(C)NC(=O)C1COC2(CCN(C(=O)C3CCC3)CC2)N1C(=O)c1ccc(OC)cc1` (stereo not given)?
Pf Dd2 inh: -27%

How did CC(=O)N1CCN(C(=O)C[C@@H]2C[C@@H](C(C)C)[C@H](CNC(=O)C3CC3)C=C2C)CC1 do in these assays?
Pf Dd2 inh: inactive

Results for O=C(NCCCN1CCCC1=O)C1Cn2cccc2C(=O)N1Cc1cccnc1 (stereo not given) ?
Pf Dd2 inh: 4%

What do the screens show for `c1ccc(Oc2cc3c(cn2)NCCN(Cc2ccsc2)C3)cc1`?
Pf Dd2 inh: -4%[44.1 µM]

How did Cc1ccc2nc(Cl)c3cc(C(=O)N4CCCCC4C)sc3c2c1 (stereo not given) do in these assays?
Pf Dd2 inh: -17%

How did O=C(NCCN1CCCCC1)c1ccc(Cn2c(SCc3ccc(F)cc3)nc3cccnc32)cc1 do in these assays?
Pf Dd2 inh: 7.1µM*

What do the screens show for `CCC1(CO)CCCN(C(=O)CCc2ccc3c(c2)OCO3)C1` (stereo not given)?
Pf Dd2 inh: -12%

Results for COc1cccc(Nc2ncc(-c3cccc(N(C)C)c3)c3c2OCC3)c1 ?
Pf Dd2 inh: -8%[44.1 µM]

How did O=C(NCc1ccncc1)C1CN(Cc2cccc(Br)c2)CC12CCOCC2 (stereo not given) do in these assays?
Pf Dd2 inh: 3.5µM*

Results for O=C(c1ccncc1)N1CCCN(CCc2ccccc2)c2ccccc21 ?
Pf Dd2 inh: inactive

What do the screens show for `O=C(COc1cccc(-c2nnc3n2CCCC3)c1)NCc1ccccc1`?
Pf Dd2 inh: inactive

What do the screens show for `O=C(NCc1ccccn1)C1CCN(c2nccc(-c3cccnc3)n2)CC1`?
Pf Dd2 inh: -13%

How did COc1ccc2c(c1)OCC(CNC(=O)c1scc3c1OCCO3)C2 (stereo not given) do in these assays?
Pf Dd2 inh: -19%

Results for Cc1nc(CN2C(=O)OC3(CCN(C(=O)Cc4ccc(O)cc4)CC3)C2(C)c2ccccc2)cs1 (stereo not given) ?
Pf Dd2 inh: inactive

What do the screens show for `COC[C@@H]1CN(C(=O)COc2ccc(Cl)cc2C)C[C@H]1C(N)=O`?
Pf Dd2 inh: 1%

What do the screens show for `Cc1ccc(CNC(=O)c2ccc(NC(=O)c3cc4c(=O)[nH]c(C)cn4n3)cc2)cc1`?
Pf Dd2 inh: 4µM*

What do the screens show for `COCC(=O)NC[C@H]1OC[C@@H](NCc2ccc(F)cc2)[C@@H]1O`?
Pf Dd2 inh: 14µM*

How did C[C@@H]1C(=O)O[C@H]2[C@H]1CC[C@@]1(C)Cc3sc(Nc4ccc(O)cc4)nc3[C@@H](C)[C@H]21 do in these assays?
Pf Dd2 inh: inactive

Results for O=c1c(S(=O)(=O)c2cccc(Cl)c2)cn(Cc2ccccc2)c2cc(N3CCCCC3)c(F)cc12 ?
Pf Dd2 inh: inactive

Results for COc1cccc(-c2nc3cc4c(cc3cc2CN2CCCOCC2)OCO4)c1OC ?
Pf Dd2 inh: -3%

What do the screens show for `COC1CCC(C(=O)NCC2COc3ncncc3C(=O)N2Cc2ccccc2)CC1` (stereo not given)?
Pf Dd2 inh: 10%[44.1 µM]

How did COC(=O)c1c(-c2ccc(Cl)cc2)noc1N1CCN(c2ccccc2F)CC1 do in these assays?
Pf Dd2 inh: 30%

How did COc1ccc(NC(=O)/C=C\C(=O)N(c2ccc(C(C)C)cc2)C(C(=O)NCc2ccco2)c2ccc(C)cc2)cc1 (stereo not given) do in these assays?
Pf Dd2 inh: 10µM*

Results for CNC(=O)Nc1ccc(C2(C(=O)N3CCN(c4ccc(Cl)cc4)CC3)CCC2)cc1 ?
Pf Dd2 inh: inactive

Results for CC(C)CCN1CC(C(=O)NCc2ccncc2)C2(CCOCC2)C1 (stereo not given) ?
Pf Dd2 inh: -22%

Results for COc1ccc2c(=O)n(CC(=O)N3CCCOCC3)ccc2c1OC ?
Pf Dd2 inh: -18%

Results for COc1cccc(C2Cn3nnc(-c4nc(-c5ccc(C)c(C)c5)no4)c3CO2)c1 (stereo not given) ?
Pf Dd2 inh: inactive

Results for COc1ccc(N2CCOC3CCN(Cc4ccc(C(C)C)cc4)CC3C2=O)cc1 (stereo not given) ?
Pf Dd2 inh: inactive

What do the screens show for `CCC1Oc2ccc(NC(=O)c3c(F)cccc3F)cc2CN(Cc2ccc3c(c2)OCO3)C1=O` (stereo not given)?
Pf Dd2 inh: inactive

What do the screens show for `O=C(c1ccccc1F)N1CCC2(CC(c3cccc(C(F)(F)F)c3)=NO2)C1` (stereo not given)?
Pf Dd2 inh: 7%

Results for O=C(O)C1CCc2nnc(C3CCCN(C(=O)c4cccc(Cl)c4)C3)n21 (stereo not given) ?
Pf Dd2 inh: 0%

Results for CC(C)OCCCNC(=O)c1nn(C)c2c1CSc1ccccc1-2 ?
Pf Dd2 inh: -23%

What do the screens show for `CCCN1CCC2(CCN(C(=O)c3cccc(OC)c3)CC2)Oc2ccccc21`?
Pf Dd2 inh: inactive

How did CN(C)C[C@@H]1CN(c2ccncn2)C[C@H]1NC(=O)Cc1c(F)cccc1Cl do in these assays?
Pf Dd2 inh: -13%

Results for COc1ccc(-c2nc(CSCC(=O)N3CCN(c4ccc(OC)cc4)CC3)c(C)o2)cc1 ?
Pf Dd2 inh: -11%

How did CO[C@@H]1CCOC[C@H]1NS(=O)(=O)c1ccc2c(c1)N(C(C)=O)CCO2 do in these assays?
Pf Dd2 inh: -5%

Results for Cc1cc(Cn2cc3c4c(cccc42)[C@H](CC(C)C)N[C@H](C(=O)NCc2nccs2)C3)no1 ?
Pf Dd2 inh: -7%

What do the screens show for `Clc1ccc(CNC[C@H]2Cn3c(-c4ccccc4)cnc3CO2)cc1`?
Pf Dd2 inh: -12%[44.1 µM]

How did O=C(c1cccc(F)c1)N1CCCC1c1nc(C2CCOCC2)no1 (stereo not given) do in these assays?
Pf Dd2 inh: -3%

What do the screens show for `CCC(=O)N1CCc2cc(Br)cc(S(=O)(=O)N3CCCC(C(=O)N(C)c4ccc(Br)cc4)C3)c21` (stereo not given)?
Pf Dd2 inh: 8.9µM*

How did CN1CCN(Cc2nc(C3(O)CCN(Cc4ccccc4)CC3)cs2)CC1 do in these assays?
Pf Dd2 inh: inactive

How did O=C(COc1ccc(Cl)cc1Cl)Nc1cccc2cccnc12 do in these assays?
Pf Dd2 inh: 11%

Results for COc1cccc(N2C(=O)NC(=NC3CCCCC3)C23CCCN(Cc2ccc(N(C)C)cc2)C3)c1 (stereo not given) ?
Pf Dd2 inh: 11µM*

Results for COC[C@@H]1CN(C(=O)c2ccc(OC)cc2OC)C[C@H]1C(N)=O ?
Pf Dd2 inh: 16%

What do the screens show for `COc1cc(O)ccc1-c1nc2cc(C)ccn2c1Nc1ccccc1C`?
Pf Dd2 inh: 7.9µM*

What do the screens show for `CCC1=C(C(=O)OC)C(c2cccc(OC)c2OC)N2C(CC(=O)NC3CC3)=CSC2=N1` (stereo not given)?
Pf Dd2 inh: inactive

Results for CC(C)n1nc(OC(C)(C)C(=O)NC2CC2)c2cc(CN3CCOCC3)ccc21 ?
Pf Dd2 inh: inactive

Results for CC1CCC(NC(=O)c2ccc3c(c2)N(Cc2ccccc2F)C(=O)c2ccccc2S3=O)CC1 (stereo not given) ?
Pf Dd2 inh: 10µM*

Results for O=C(Nc1ccc(F)cc1Cl)C1CCN(c2ncnc3c2nc2n3CCCCC2)CC1 ?
Pf Dd2 inh: 2.8µM*

How did CCn1nccc1C(=O)N1CC(Oc2ccccc2-c2nc(CCOC)no2)C1 do in these assays?
Pf Dd2 inh: 4.5µM*

How did CN(Cc1ccc(F)cc1)Cc1cccn1C do in these assays?
Pf Dd2 inh: -29%[44.1 µM]

What do the screens show for `CC(=O)N1CCC2(COc3ncccc3[S+](=O)([O-])N2)C1` (stereo not given)?
Pf Dd2 inh: 23%

What do the screens show for `Cc1ccc2nc(-c3cccc(NC(=O)CSc4ccc(Cl)cc4)c3)oc2c1`?
Pf Dd2 inh: 11µM*
